According to PubChem BioAssay (NCI):
This is part of a sample that, as a whole, favours compounds with a hit. Of some 83,000 tested, about 20% had one in any assay.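 Negative percent growth values reflect cell death: -40 means 40% of the cells present at the start died, and -100 means all died.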 Unmarked numbers belong to inactive results. Activity calls are given as the source filed them. How the source made its calls: active means growth percent below 10; inactive means the rest.

These molecules were tested on MDA-MB-435 melanoma (assay: NCI-60 one-dose screen, 48 h (100 = growth as untreated, 0 = no growth, -100 = all killed)). Conditions: 10 µM unless noted.

Row | SMILES | growth
1 | COc1ccc(-c2cc(-c3cc(C(C)C)c(O)cc3C)nn2-c2ccc(S(N)(=O)=O)cc2)cc1 | -58.2% (active)
2 | Clc1ccc(-c2nc3c4c(-c5ccccc5)c(-c5ccccc5)n(Cc5ccccc5)c4ncn3n2)cc1 | 5.5% (active)
3 | Cc1ccc(-c2cc(C(=O)N=Nc3c(O)[nH]c4ccc(F)cc34)c3ccccc3n2)cc1 | 61%
4 | COc1ccc(/C=C/c2nc3ccccc3n3c(-c4cccc([N+](=O)[O-])c4)nnc23)cc1 | -46.5% (active)
5 | O=C(c1ccc(O)cc1)C1[C@H](c2ccc(Cl)cc2)[C@@H](c2ccccc2)NC12C(=O)Nc1ccccc12 (stereo not given in full) | -34% (active)
6 | N#C/C(=C1/C(=O)Nc2ccccc21)c1nnc(NC(=O)c2ccc(-n3c(=O)[nH]c4ccccc4c3=O)cc2)s1 | -85.5% (active)
7 | CN(C(=O)CN1C(=O)/C(=C/c2ccco2)SC1=S)C1CCS(=O)(=O)C1 (stereo not given) | 97%
8 | COc1c2c(cc3c1C(CCc1ccccc1)N(C)CC3)OCO2 (stereo not given) | 5.73% (active)
9 | COc1cc(C2CC(c3ccc(F)cc3)=Nc3c(N)nc(N)nc3N2)ccc1Oc1nc(Nc2ccc(F)cc2)nc(N(C)C)n1 (stereo not given) | 47%
10 | CC(C)C[C@H](NC(=O)CNC(=O)C[C@H]1O[C@@H]2OC3(C)CC[C@H]4[C@H](C)CC[C@@H]([C@H]1C)[C@@]24O3)B(O)O | -71.1% (active)
11 | Cc1[nH]nc2ccc3nc(-c4cnn(CCO)c4)c4c(c3c12)CCCC4 | 18.7%
12 | CCCN(CCC)S(=O)(=O)c1ccc(C(=O)O)cc1.CCCN(CCC)S(=O)(=O)c1ccc(C(=O)O)cc1.[Cl][Pt+2][Cl].[NH2-].[NH2-] | -54.6% (active)
13 | COc1ccc(N=Nc2c(N)nn3c(-c4ccc5c(c4)C=S=C5)ccnc23)cc1 | 83.8%
14 | O=C(NNC(=O)c1ccc(OCc2nc3ccc(Cl)cc3[nH]2)cc1)Nc1ccc(Cl)c(Cl)c1 | 26.7%
15 | Cc1nc(Nc2ccccn2)sc1C1=NNC(c2ccccc2F)C1 (stereo not given) | -17.9% (active)
16 | COc1ccc(-c2nc3ccccc3n2CC(=O)N=Nc2c(O)[nH]c3ccc(Br)cc23)cc1 | 23.3%
17 | CC[C@]12C=CCN3CC[C@@]4(c5ccc(OC)cc5N(C)[C@H]4[C@@](O)(C(=O)OC)[C@@H]1OC(=O)CCC[P+](c1ccc(OC)cc1)(c1ccc(OC)cc1)c1ccc(OC)cc1)[C@@H]32 | -76.9% (active)
18 | COc1ccc(-c2cc(C(=O)N=Nc3c(O)[nH]c4ccc(Cl)cc34)c3ccccc3n2)cc1OC | 119%
19 | Fc1ccc(Nc2nnc(-c3c[nH]c4ccccc34)o2)cc1 | 89.8%
20 | O=C(NN1C(=O)/C(=C/C=C/c2ccc([N+](=O)[O-])o2)SC1=S)c1ccc(O)cc1 | -91% (active)
21 | Cc1cccc(-c2ccccc2Oc2ccc3nnc(Cl)n3n2)c1 | 105%
22 | C[C@H](NC(=O)c1ccc2c(-c3ccc(C(F)(F)F)cc3)cccc2c1)c1ccccn1 | 56%
23 | Cc1ccc(C(=O)Nc2cc(-c3ccccc3)cc(C(F)(F)F)c2)cc1C#Cc1cnc2cccnn12 | 45.3%
24 | O=[N+]([O-])c1cccc(-c2nnc3c(/C=C/c4ccc(F)cc4)nc4ccccc4n23)c1 | 102%
25 | O=C1Nc2cc(-c3ccc(NS(=O)(=O)c4ccc(C(F)(F)F)cc4)cc3)ccc2/C1=C/c1ccc[nH]1 | 9.69% (active)
